High-throughput results (PubChem BioAssay)
Gli-Sufu block – Gli-Sufu pathway antagonism; AID 588413; Sufu-KO-LIGHT fibroblasts, Gli luciferase reporter luminescence; 0.74% of 340,000 active; inhibition, % at 5 µM;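 active means inhibition above about 55%, limit read from the data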
Beta apoptosis – blocks beta cell apoptosis; INS-1E cytokine-induced death, ATP luminescence, 48 h; percent of positive-control rescue, neutral wells zero; protection from apoptosis, % (test concentration not listed); 0.8% of 300,000 active; AID 435005;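 active means Every replicate reaches about 75%, or at least half do and their mean reaches it too, limit read from the data; inconclusive means At least half of replicates reach the limit but their mean does not; inactive means Under half of replicates reach the limit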;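 further: higher means more ATP so stronger rescue from cytokine killing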
CSC inhib – blocks cancer stem cells. inhibition, % at 7.5 µM. 1.1% of 300,000 active. cancer stem cell-like cells viability, luminescence; in the data active means inhibition above about 75%; inconclusive means no clear call, values can overlap the other calls; tested in HMLE shEcad cells
Mdm2-MdmX inh – disrupts the human Mdm2-MdmX interaction | AID 485346 | 3% of 330,000 active | O15151+Q00987 | SaOS-2 split-luciferase Mdm2/MdmX complementation, luminescence | inhibition, % at 8 µM;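 active means inhibition of at least 50% at 8 µM in the primary screen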
Target sequence (O15151 whole entry, looked up): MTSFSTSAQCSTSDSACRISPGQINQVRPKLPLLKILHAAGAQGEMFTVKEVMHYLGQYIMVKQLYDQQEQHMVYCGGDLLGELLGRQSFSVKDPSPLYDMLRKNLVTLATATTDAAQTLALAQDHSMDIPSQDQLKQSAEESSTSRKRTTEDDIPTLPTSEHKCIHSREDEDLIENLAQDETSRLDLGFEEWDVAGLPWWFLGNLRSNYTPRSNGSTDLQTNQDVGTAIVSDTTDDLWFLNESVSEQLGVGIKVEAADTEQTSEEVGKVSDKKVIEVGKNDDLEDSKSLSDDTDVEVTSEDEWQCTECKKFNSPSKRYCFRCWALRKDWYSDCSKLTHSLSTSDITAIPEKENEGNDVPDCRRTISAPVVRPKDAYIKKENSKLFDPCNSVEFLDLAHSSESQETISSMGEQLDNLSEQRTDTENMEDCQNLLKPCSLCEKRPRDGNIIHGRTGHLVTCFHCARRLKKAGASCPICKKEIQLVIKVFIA
Target sequence (Q00987 whole entry, looked up): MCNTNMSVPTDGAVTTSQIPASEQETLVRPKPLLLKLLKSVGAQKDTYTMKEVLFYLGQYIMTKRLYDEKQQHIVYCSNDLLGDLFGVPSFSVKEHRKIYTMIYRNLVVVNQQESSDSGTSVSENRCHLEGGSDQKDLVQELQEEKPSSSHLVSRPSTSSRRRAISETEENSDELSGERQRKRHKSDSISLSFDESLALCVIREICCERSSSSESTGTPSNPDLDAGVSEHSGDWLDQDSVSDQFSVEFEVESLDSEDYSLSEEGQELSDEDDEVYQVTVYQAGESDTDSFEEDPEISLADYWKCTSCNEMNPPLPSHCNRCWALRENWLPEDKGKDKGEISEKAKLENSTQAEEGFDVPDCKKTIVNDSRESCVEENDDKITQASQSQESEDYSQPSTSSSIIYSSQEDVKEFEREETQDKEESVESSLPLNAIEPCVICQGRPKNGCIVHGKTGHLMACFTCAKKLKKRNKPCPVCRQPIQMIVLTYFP
Shn3 3UTR inh – reduces Shn3 3'UTR luciferase signal in osteoblasts. Clone20 osteoblast Shn3 3'UTR firefly luciferase, 24 h. inhibition, % at 12.5 µM. 0.52% of 360,000 active. AID 588674;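 active means mean inhibition of at least 75% with every replicate also reaching 75%; inconclusive means mean inhibition at least 75% but some replicate below; inactive means mean inhibition below 75%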
PAX8 inh HTS – PAX8 transcriptional activity inhibition; 1.2% of 360,000 active; RMG-I TPO-luciferase reporter, SteadyGlo, 24 h; AID 652154; inhibition, % at 12.6 µM;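 active means mean replicate inhibition at least 60% with every replicate also reaching 60%; inconclusive means only one of the two criteria is met; inactive means mean below 60% and not all replicates reaching 60%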;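 further: luciferase light reporting Pax8 driven TPO promoter activity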
Mdm2-MdmX conf – confirmation of human Mdm2/MdmX interaction inhibitors | shares compounds with Mdm2-MdmX inh | Mdm2-MdmX binding, luminescent assay | inhibition, % at 8 µM | 55% of 10,000 active | AID 489028; in the data active means inhibition above about 40%
Full FLuc ctr – inhibits full-length luciferase, flagging false Mdm2/MdmX hits; shares compounds with Mdm2-MdmX inh; SaOS-2 full-length luciferase counterscreen, luminescence; inhibition, % at 8 µM; 77% of 6,200 active; AID 504607;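 active means mean inhibition at 8 µM reaching about 37%, which flags the compound as non-specific, limit read from the data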;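 further: p53-null SaOS-2 cells with luciferase driven by a doxycycline-inducible promoter; compound on cells about two nights before reading with doxycycline added after day one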
Of the large screens only hits and unclear results are named; the others gave an inactive call (follow-up assays come after a bar, where shown). This is a sample that favours compounds with a hit; in the whole collection about 4% have one here.

Cc1ccc(-n2nc3c(=O)n(CC(=O)NCCc4cccs4)nc(C)c3c2C)cc1	none
CCCNC(=O)N1C[C@@H](C)[C@@H](OC)CN(C)C(=O)c2cc(NS(=O)(=O)CC(F)(F)F)ccc2OC[C@H]1C	none (no result: Gli-Sufu block, Beta apoptosis, CSC inhib, Mdm2-MdmX inh, Shn3 3UTR inh)
C[C@@H]1CN([C@H](C)CO)C(=O)c2cc(Br)cnc2O[C@H]1CN(C)C(=O)Nc1ccc(F)cc1	none (no result: Gli-Sufu block, Beta apoptosis, CSC inhib, Mdm2-MdmX inh, Shn3 3UTR inh)
C[C@H](CO)N1C[C@H](C)[C@H](CN(C)S(=O)(=O)c2ccccc2)OCCCC[C@H](C)Oc2ccc(NC(=O)Nc3ccccc3)cc2C1=O	none (no result: Gli-Sufu block, Beta apoptosis, CSC inhib, Mdm2-MdmX inh, Shn3 3UTR inh)
O=C1[C@@H](Oc2ccccc2)[C@@H](c2ccncc2)N1c1ccccc1	Mdm2-MdmX inh 53 (no result: Beta apoptosis, CSC inhib) | Mdm2-MdmX conf 48 | Full FLuc ctr 48
COc1ccccc1N(Cc1ccccc1)S(=O)(=O)c1cccc(C(=O)NC2CC(C)(C)NC(C)(C)C2)c1	Mdm2-MdmX inh 97 | Mdm2-MdmX conf 64 | Full FLuc ctr 72
COCCCNC(=O)C[C@H]1C[C@H](C(=O)N2CCOCC2)[C@@]2(CCC3CCCC3)c3[nH]c4cc(CCC(=O)N(C)C)ccc4c3CCN2C1=O	none (no result: Beta apoptosis, CSC inhib)
Cc1ccccc1S(=O)(=O)N1CCCCN2[C@H](CO)[C@H](c3ccc(-c4ccccc4)cc3)[C@H]2C1	none (no result: Gli-Sufu block, Beta apoptosis, CSC inhib, Mdm2-MdmX inh, Shn3 3UTR inh)
C[C@@H]1CCCCO[C@@H](CN(C)Cc2ccc(C(=O)O)cc2)[C@H](C)CN([C@H](C)CO)C(=O)c2cc(NS(=O)(=O)c3ccc(Cl)cc3)ccc2O1	none (no result: Gli-Sufu block, Beta apoptosis, CSC inhib, Mdm2-MdmX inh, Shn3 3UTR inh)
O=C(C[C@H]1C[C@@H]2c3cc(NC(=O)NC4CCCC4)ccc3O[C@@H]2[C@H](CO)O1)NCc1ccccc1	none (no result: Gli-Sufu block, Beta apoptosis, CSC inhib, Mdm2-MdmX inh, Shn3 3UTR inh)
CCN1CCN(CCCNC(=O)c2ccc(/C=C3/Sc4ccccc4N(Cc4ccccc4F)C3=O)cc2)CC1	CSC inhib 104, Mdm2-MdmX inh 94 | Mdm2-MdmX conf 74 | Full FLuc ctr inactive
CCOC(=O)c1cc2c(N)c(C(=O)c3cc(C#N)c(SC)nc3C)sc2nc1C	Mdm2-MdmX inh 50 (no result: PAX8 inh HTS) | Mdm2-MdmX conf inactive
C=CCn1c(SCC(=O)Nc2ccccc2)nc2scc(-c3cccs3)c2c1=O	none (no result: PAX8 inh HTS)
C[C@H](CO)N1C[C@H](C)[C@@H](CN(C)Cc2ccc(Cl)c(Cl)c2)Oc2ccc(NC(=O)C3CC3)cc2CC1=O	none (no result: Gli-Sufu block, Beta apoptosis, CSC inhib, Mdm2-MdmX inh, Shn3 3UTR inh)
COc1cc(C(=O)NCC(c2cccs2)N2CCOCC2)cc(Br)c1OCc1ccccc1 (stereo not drawn)	Mdm2-MdmX inh 51.1 | Mdm2-MdmX conf 41.9 | Full FLuc ctr 39.4
CC(C)(C)NC(=O)C[C@H]1C[C@H](C(=O)N2CCCCC2)[C@@]2(C)c3[nH]c4ccc(Cl)cc4c3CCN2C1=O	none (no result: Beta apoptosis, CSC inhib)
CCCc1nc2oc3c(NCCN(C)C)ncnc3c2c2c1CCCC2	Mdm2-MdmX inh 56 (no result: PAX8 inh HTS) | Mdm2-MdmX conf 60 | Full FLuc ctr 38
CCc1ccc2nc(SCC(=O)Nc3ccccc3N3CCOCC3)c(C#N)cc2c1	CSC inhib inconclusive, Mdm2-MdmX inh 67 | Mdm2-MdmX conf 60 | Full FLuc ctr 46
O=C(Nc1ccc(F)cc1)c1cc(-c2ccccn2)nc2c(Cl)cccc12	Mdm2-MdmX inh 60 | Mdm2-MdmX conf 46 | Full FLuc ctr 62
C[C@H](CO)N1C[C@H](C)[C@H](CN(C)C)Oc2ccc(NC(=O)CCCCCC(=O)Nc3ccccc3N)cc2C1=O	none (no result: Gli-Sufu block, Beta apoptosis, CSC inhib, Mdm2-MdmX inh, Shn3 3UTR inh)
Cc1nnc(N2CCCC(C(=O)NCc3ccc(OC(C)C)cc3)C2)c2nn(-c3ccccc3)c(C)c12 (stereo not drawn)	Mdm2-MdmX inh 52, PAX8 inh HTS 73 | Mdm2-MdmX conf inactive
C/C(=N\NC(=O)c1c(Cl)cnn1C)c1cccc(NC(=O)c2ccc(C)cc2)c1	none
COc1ccc2cc(CN(CC3CCCO3)C(=O)Nc3ccccc3OC)c(=O)[nH]c2c1 (stereo not drawn)	Mdm2-MdmX inh 59 | Mdm2-MdmX conf 53 | Full FLuc ctr 63
CCOC(=O)c1ccccc1NC(=O)Cn1c(-c2nonc2N)nc2ccccc21	Mdm2-MdmX inh 61 (no result: PAX8 inh HTS) | Mdm2-MdmX conf 55 | Full FLuc ctr 77
COc1ccc(C2CC(c3ccccc3)=NN2C(=O)COC(=O)c2cccc(O)c2)cc1 (stereo not drawn)	Mdm2-MdmX inh 54.9 | Mdm2-MdmX conf inactive
O=C1c2ccccc2C2=Nc3ccccc3SC(c3ccc(Cl)cc3)C12 (stereo not drawn)	Beta apoptosis 95.1, CSC inhib 126.9, Mdm2-MdmX inh 87.2 | Mdm2-MdmX conf 47.4 | Full FLuc ctr 78.1
Cn1c(=O)[nH]c(=O)c2c1nc(N1CCN(c3ccccc3)CC1)n2CCSc1ncccn1	Mdm2-MdmX inh 54 (no result: CSC inhib, PAX8 inh HTS) | Mdm2-MdmX conf inactive
CN(C)c1ncnc2c1ncn2C1OC(CO)C(O)C1O (stereo not drawn)	Mdm2-MdmX inh 75.6, Shn3 3UTR inh 95.7 (no result: CSC inhib, PAX8 inh HTS) | Mdm2-MdmX conf 42.8 | Full FLuc ctr inactive
